Dicer processing: inhibitors of human Dicer processing of pre-microRNA; Q9UPY3; cat-ELCCA pre-miR-21 Dicer processing, chemiluminescence; stronger effect = higher value; z-score at 25 µM; actives 6% (n = 47,000); AID 1347074; in the data active = z-score above about 3, passing the limit was not always enough;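 also: plate controls were vehicle for no effect and no enzyme for full effect; higher signal means more uncleaved substrate so more Dicer inhibition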
* hit, by the source's call. This is one part of a sample in which hits are shown more often than they occur.

What do the screens show for `O=[N+]([O-])/C=C/c1c(Cl)cccc1Cl`?
Dicer processing: 2.1

How did CN1C2CCC1CC(=NOC(=O)c1ccc(Cl)cc1)C2 do in these assays?
Dicer processing: -1.4

Results for Clc1cccc(CN2CCN(Cc3ccc4c(c3)OCO4)CC2)c1 ?
Dicer processing: -0.43

How did COC(CSc1nc2cccc(F)c2c(=O)n1-c1ccc(C)c(C)c1)OC do in these assays?
Dicer processing: 0.89

What do the screens show for `Cc1cc(OC(=O)N(C)C)nc(SCc2c(F)cccc2Cl)n1`?
Dicer processing: 0.04

Results for Clc1cccc(NC2=NCCS2)c1Cl ?
Dicer processing: 3.6*

What do the screens show for `COc1ccc2c(CCN)c[nH]c2c1`?
Dicer processing: -0.58

What do the screens show for `O=C(O)c1cn(Cc2ccccc2Cl)c2ccccc12`?
Dicer processing: 0.6

How did NC1CCc2cc(O)c(O)cc2C1 (stereo unspecified) do in these assays?
Dicer processing: -0.12

Results for COc1ccccc1CCNCc1ccc2c(c1)OCO2 ?
Dicer processing: 3.3*

How did CC1CN(Cc2ccccc2)CCN1 (stereo unspecified) do in these assays?
Dicer processing: 0.02

Results for Cn1c(O)c(C(=O)c2ccccc2)c(=O)n(C)c1=O ?
Dicer processing: -4.3

What do the screens show for `N#Cc1ccc2[nH]cc(CCN(Cc3ccccc3)Cc3ccccc3)c2c1`?
Dicer processing: 2.8

What do the screens show for `C[C@]12CC[C@H](O)C[C@H]1CC[C@@H]1[C@@H]2C[C@@H](O)[C@]2(C)[C@@H](C3=CC(=O)OC3)CC[C@]12O`?
Dicer processing: 4.5*

What do the screens show for `c1ccc(CN2CCN(C3CCCCC3)CC2)cc1`?
Dicer processing: 3.1*

What do the screens show for `CSc1ccc(CN2CCN(Cc3cc(Br)ccc3O)CC2)cc1`?
Dicer processing: 6.1*

How did ON=C1CC2CCCC(C1)N2Cc1ccccc1 do in these assays?
Dicer processing: -2.5

How did Clc1cc(Br)ccc1NC1=NCCS1 do in these assays?
Dicer processing: 0.58

How did C[N+]1(C)CCN(c2ccccc2)CC1 do in these assays?
Dicer processing: -0.83

How did COC(=O)C1=C(N)OC2=C(CC(=O)C(C)(C)C2)C12C(=O)Nc1ccccc12 (stereo unspecified) do in these assays?
Dicer processing: 1.7

What do the screens show for `CC12CN(CO)CC(C)(CN(CC(N)=O)C1)C2=O`?
Dicer processing: -0.46

Results for COc1ccccc1N1CCN(Cc2ccccc2F)CC1 ?
Dicer processing: -1.6

What do the screens show for `c1ccc(CNCCc2c[nH]c3ccccc23)cc1`?
Dicer processing: 3.2*

What do the screens show for `O=c1oc2ccccc2c2c1C(c1ccc([N+](=O)[O-])cc1)c1c(c3ccccc3oc1=O)O2`?
Dicer processing: 3.7*

What do the screens show for `Oc1ccc(Br)cc1CN1CCN(Cc2ccc(F)cc2)CC1`?
Dicer processing: 3.3*

What do the screens show for `Cc1cccc(-c2nc(N(C)C3CCN(C)CC3)c3ccccc3n2)c1`?
Dicer processing: -0.2

How did CCC1(C)CC(CCNCc2ccccc2O)(c2ccc(F)cc2)CCO1 (stereo unspecified) do in these assays?
Dicer processing: 0.58

What do the screens show for `CN1CCN(C(=O)COc2cc(-c3ccccc3)nc3ccccc23)CC1`?
Dicer processing: -0.2

What do the screens show for `COc1ccc(CNCCc2ccc3c(c2)OCO3)cc1OC`?
Dicer processing: 2.1

How did CCC1(C(=O)c2ccc(F)cc2)C2c3cc(Br)ccc3OC(=O)C21C(=O)OC (stereo unspecified) do in these assays?
Dicer processing: 3.4*

Results for CCCCCOc1ccc(C2SCC(=O)Nc3c2c(=O)[nH]n3C(C)CC)cc1 (stereo unspecified) ?
Dicer processing: -1.2

How did Cc1cc(CN(C)C)c(OC(=O)N(C)C)cc1C do in these assays?
Dicer processing: 0.46

Results for O=c1c2ccccc2nc(/C=C/c2ccccc2)n1-c1cccc(O)c1 ?
Dicer processing: 3.1*

How did CCCN(CCC)C1CCc2cccc(O)c2C1 (stereo unspecified) do in these assays?
Dicer processing: 0.27

What do the screens show for `OCC12COC3c4ccccc4C(OC1)N32` (stereo unspecified)?
Dicer processing: 5.6*

How did CCc1ccc(CNCCc2ccc3c(c2)OCO3)cc1 do in these assays?
Dicer processing: 0.83

What do the screens show for `Cc1ccc(NC2=NCCS2)c(C)c1`?
Dicer processing: 1.6

Results for CS/C(=N\C(N)=N/[N+](=O)[O-])N(C)Cc1cccc(Cl)c1 ?
Dicer processing: 0.68

Results for CN1CCN(c2ncnc3c2cnn3C)CC1 ?
Dicer processing: -0.01

What do the screens show for `C[C@H](N)[C@H](O)c1ccc(O)c(O)c1`?
Dicer processing: 5.6

How did Clc1cccc(Cl)c1NC1=NCCS1 do in these assays?
Dicer processing: 2.3

What do the screens show for `N#Cc1ccc(CN=C(N)N[N+](=O)[O-])cc1`?
Dicer processing: -0.75

What do the screens show for `CCCN1CC[C@@H]2c3cc(O)ccc3CC[C@@H]21`?
Dicer processing: 0.79

What do the screens show for `Clc1ccc(CN2CCNCC2)cc1`?
Dicer processing: 0.84

How did Clc1cccc(CCNCc2cccnc2)c1 do in these assays?
Dicer processing: 0.34

How did Cc1c2ccncc2c(C)c2c1[nH]c1ccccc12 do in these assays?
Dicer processing: -0.83

What do the screens show for `CNc1ccc(C)cc1C(=O)c1ccc(Br)cc1`?
Dicer processing: 1.9

What do the screens show for `O=c1c2ccccc2nc(/C=C/c2ccc([N+](=O)[O-])o2)n1-c1ccc(Br)cc1`?
Dicer processing: 2.3

Results for CC(=O)OC12CCC(=O)C=C1CCC1C3CCC(=O)C3(C)CCC12 (stereo unspecified) ?
Dicer processing: -1.1

What do the screens show for `Cc1nn(C(C)(C)C)c(C)c1/C=N/OC(=O)Nc1cccc(C(F)(F)F)c1`?
Dicer processing: 0.15

What do the screens show for `C#CCN[C@H](C)Cc1ccccc1`?
Dicer processing: -0.68

Results for O=c1c2ccccc2nc(C(F)(F)F)n1-c1ccccc1 ?
Dicer processing: 2.8

How did Cc1cc2n(n1)C(c1cccnc1)Nc1c(C)cccc1-2 (stereo unspecified) do in these assays?
Dicer processing: -1.4

How did Cc1oc2cc(OC(=O)N(C)C)ccc2c(=O)c1Oc1ccccc1Br do in these assays?
Dicer processing: 1.2

How did O=C1c2ccccc2C(=O)N1CN(Cc1csc2ccccc12)CN1C(=O)c2ccccc2C1=O do in these assays?
Dicer processing: -0.45

Results for O=C1C2CN3CCN(C2)CC1(c1ccccc1)C3 ?
Dicer processing: 1.4

How did CCOC(=O)C1=C(C)OC(N)=C(C#N)C12C(=O)Nc1ccccc12 (stereo unspecified) do in these assays?
Dicer processing: 2.2

How did CC12CN3CC(C)(CN(C1)C3c1cccnc1)C2=O (stereo unspecified) do in these assays?
Dicer processing: -0.99

Results for CCCCN1CCCC1C(O)(c1ccccc1)c1ccccc1 (stereo unspecified) ?
Dicer processing: -0.48

Results for COc1ccc2oc3c(c2c1)NC(=O)CN=C3c1ccc(F)cc1 ?
Dicer processing: 3.3*

What do the screens show for `C[C@]12CC[C@H](O)C[C@H]1CC[C@@H]1[C@@H]2CC[C@]2(C)[C@@H](C3=CC(=O)OC3)CC[C@]12O`?
Dicer processing: 0.23

How did O=S(=O)(c1ccc(Cl)cc1Cl)N1CCCC1c1cccnc1 (stereo unspecified) do in these assays?
Dicer processing: -0.7

Results for CN1C2CCC1CC(N=Cc1c(F)cccc1Cl)C2 (stereo unspecified) ?
Dicer processing: 0.39

How did COc1ccc(OC)c(NC2=NCCS2)c1 do in these assays?
Dicer processing: 3.1*

What do the screens show for `O=C(Cn1cc(C(=O)c2ccccc2)c2ccccc21)NCc1ccc2c(c1)OCO2`?
Dicer processing: 3.5*

How did Cc1c(CCN)c2cccc3c2n1CCC3 do in these assays?
Dicer processing: 3.5*

How did C[C@]12CCC3[C@@H](CC[C@@H]4C[C@H](O)CC[C@]34C)[C@@H]1CCC2=O (stereo partly specified) do in these assays?
Dicer processing: 0.03

How did Fc1ccccc1CCNCc1ccc2c(c1)OCO2 do in these assays?
Dicer processing: 1.5

How did O=c1c2ccccc2nc(/C=C/c2ccco2)n1-c1cccc(O)c1 do in these assays?
Dicer processing: 2.2

How did CC(C)c1ccc(NC(=O)CSc2nnc(OC(=O)N(C)C)n2C2CC2)cc1 do in these assays?
Dicer processing: -0.37

How did O=c1c2ccccc2nc(/C=C/c2ccc3c(c2)OCO3)n1-c1ccccc1O do in these assays?
Dicer processing: 2.7

Screening results deposited in PubChem BioAssay by Center for Chemical Genomics, University of Michigan.
